# High-throughput results: PubChem, National Center for Advancing Translational Sciences (NCATS)
# NPC1 prom act = activators of NPC1 promoter. Huh7 NPC1 promoter luciferase reporter, 24 h. Potency, µM (highest dose often 9.22 µM), without a hit: at the top dose activation, most hits filed as activators. hit rate 2.4% among 320,000; also: % of control where 0% means no effect; nearly all actives have a fitted effect of over 60% in size
#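 Huh7 cells stably carrying NPC1 promoter–luciferase, plated in Opti-MEM with 10% FBS for 2 h, were exposed to compound in DMSO for 24 h at 37 °C; luciferase reagent was added for 10 min and luminescence read.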
# FLuc counter = firefly luciferase modulation, counter-screen for miR-21 project; P08659; purified FLuc, Km substrates, luminescence inhibition; Potency, µM (doses to about 57.5 µM), without a hit: top-dose activity change, negative = inhibition, usual class: inhibitors; hit rate 6.9% among 360,000;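 also: plate controls were vehicle for no effect and reference inhibitor for full effect; nearly all actives have a fitted effect of over 55% in size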
# Target sequence (P08659 whole entry, looked up): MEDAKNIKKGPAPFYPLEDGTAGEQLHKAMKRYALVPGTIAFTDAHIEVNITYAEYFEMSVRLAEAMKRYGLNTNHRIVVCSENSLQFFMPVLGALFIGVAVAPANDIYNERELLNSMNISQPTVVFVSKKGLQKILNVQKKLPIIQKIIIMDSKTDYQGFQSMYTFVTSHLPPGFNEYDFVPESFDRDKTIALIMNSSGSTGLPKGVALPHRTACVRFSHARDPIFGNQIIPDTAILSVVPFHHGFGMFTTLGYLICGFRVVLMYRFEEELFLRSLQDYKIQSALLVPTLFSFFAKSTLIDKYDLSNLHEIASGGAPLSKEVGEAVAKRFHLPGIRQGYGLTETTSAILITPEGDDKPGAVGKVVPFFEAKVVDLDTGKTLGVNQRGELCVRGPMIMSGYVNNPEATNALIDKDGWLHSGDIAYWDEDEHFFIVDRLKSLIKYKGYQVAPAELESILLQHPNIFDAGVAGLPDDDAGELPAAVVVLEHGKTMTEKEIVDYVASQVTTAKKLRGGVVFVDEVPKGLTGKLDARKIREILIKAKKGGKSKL
#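 Purified P. pyralis luciferase (10nM final) with 10uM D-luciferin and 10uM ATP (Km levels) in 50mM Tris acetate pH 7.5, 10mM Mg acetate, 0.01% Tween-20, 0.05% BSA; qHTS 6-point titration, ~60 µM downward; luminescence read.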
# SMN2 splice enh = SMN2 splice variant enhancement | HEK293 SMN2-luciferase splicing reporter, luminescence, 30-36 h | Potency, µM (doses to about 46.1 µM), without a hit: at the top dose activity change, positive = activation, actives largely listed as activators | hit rate 2.8% among 210,000 | AID 1458; also: % of control where 0% means no effect; nearly all actives have a fitted effect of over 55% in size
#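 HEK293 cells carry an SMN2 […]–luciferase reporter in which exon 7 inclusion puts luciferase in frame. Cells were plated 10-12 h before compound addition, then incubated 30-36 h at 37C. ONE-Glo luminescence was read; sodium butyrate at 4.5 mM final served as control.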
# Rab9 prom act = Rab9 promoter activation | Potency, µM (highest dose often 9.22 µM), for inactives: at the top dose activation, negative = inhibition, most hits filed as activators | AID 485297 | Huh7 Rab9 promoter-luciferase reporter, luminescence, 24 h | hit rate 2.8% among 320,000; also: % of control where 0% means no effect; nearly all actives have a fitted effect of over 60% in size
#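 Cell-based reporter: Huh7 stable for Rab9 promoter-driven luciferase, plated in reduced-serum medium with 10% FBS at 1500 cells/well, compound-treated 24 h at 37 °C, luminescence read after 10 min reagent.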
# ELG1 genotox = induces genotoxicity in HEK293T cells with luciferase-tagged ELG1. HEK293T ELG1-luciferase reporter, luminescence, 16 h. Potency, µM (top dose mostly 46 µM), without a hit: top-dose activity change, positive = activation, most hits filed as activators. hit rate 1.3% among 330,000. AID 504466; also: % of control where 0% means no effect; nearly all actives have a fitted effect of over 60% in size
#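 Quantitative HTS format in 1536-well plates. HEK293T ELG1-luciferase reporter cells receive test compound and are incubated 16 hr at 37 °C, 5% CO2; ONE-Glo added, 30 min room temperature, then luminescence read.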
# ELG1 DNA repair = blocks ELG1-dependent DNA repair in HEK293T cells | HEK293T ELG1-luciferase reporter, luminescence, 16 h; DNA damage induced by 5-fluorouridine | Potency, µM (highest dose often 46.1 µM), inactives show at the highest dose activity change, negative = inhibition, most hits filed as inhibitors | hit rate 2.3% among 330,000; also: % is scaled to controls: 0 for no effect and ±100 for the full control effect; nearly all actives have a fitted effect of over 55% in size
#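 Quantitative HTS, concentration-response format. 2,000 cells/well co-treated with 5-fluorouridine and compound, 16 hr in 5% CO2 at 37 °C; ONE-Glo luminescence read after 30 min.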
# The depositor's hits bear a star; ? = inconclusive; . = no result shown; [ ] = another dose, or the depositor's remark. A selection: hits, their analogues and other compounds. The true share with any hit is near 9.2%. Calls follow the shape of the dose curve; as a rule, active = well fitted curve in the direction sought with a large enough effect; inconclusive = small, poorly fitted or top-dose-only effect, or another doubt; inactive = no such curve, though single readings can be large; an effect the other way counts as inactive or inconclusive. Potency is read from the fitted curve at half-maximal effect.
SMILES,NPC1 prom act,FLuc counter,SMN2 splice enh,Rab9 prom act,ELG1 genotox,ELG1 DNA repair
COC(=O)c1ccc(-c2nc(-c3ccc(Br)o3)no2)cc1,3.2µM*,1.7µM*,12%,4µM*,?,?
Cc1ccc(NC(=O)c2cn(CCC#N)nc2-c2ccc3c(c2)OCCO3)c([N+](=O)[O-])c1,-1%,-2%,18%,-1%,-1%,18µM*
Cc1ccc(C(C)(C)NC(=O)C2CCC(=O)N(C3CCCCCC3)C2)cc1 (configuration not stated),?,15µM*,.,3.2µM*,?,?
NS(=O)(=O)c1cc(C(=O)OCC(=O)Nc2ccc3[nH]c(=O)[nH]c3c2)ccc1Cl,-2%,1%,.,1%,-1%,?
N#CCCn1cc(C(=O)Nc2ccc([N+](=O)[O-])cc2)c(-c2ccc3c(c2)OCCO3)n1,0%,1%,?,-7%,-2%,?
CC(=NCc1ccc2c(c1)OCO2)c1c(O)n(C)c(=O)n(C)c1=O,1%,2%,-33%,-5%,-9%,?
CC1(C)CCC(C)(C)c2c1ccc(O)c2Cc1c(O)ccc2c1C(C)(C)CCC2(C)C,.,.,-7%[9.22 µM],.,.,.
FC(F)(F)c1ccc(CSc2ccccn2)cc1,1%,15µM*,.,7%,2%,3%
Cc1ccccc1-n1c(O)c(/C=N/N2CCCCC2c2cccnc2)c(=O)[nH]c1=O (configuration not stated),-1%,-1%,-2%,-2%,-2%,-6%
CC(=O)Nc1ccc(S(=O)(=O)N(C)CCOCc2ccccc2)cc1,0%,2%,-17%,-7%,-1%,?
O=C(Nc1ccc(Cl)cc1)Nc1nccs1,-7%,11µM*,?,-1%,3%,?
COC(=O)c1c(C)n(Cc2ccccc2)c2ccc(O)cc12,-6%,?,.,-3%,-7%,-14%
O=C1NC(=O)N(CCNc2ncc(C(F)(F)F)cc2Cl)C(=O)C1/C=N/OCc1c(F)cccc1Cl (configuration not stated),-4%,-5%,-44%,-1%,1%,-29%
Nc1cc2nc3ccccc3nc2cc1N,?,19µM*,.,28%,11%,?
COc1ccc(-c2cc(=Nc3ccccc3)c3cc(C)ccc3o2)cc1,6%,27µM*,?,21%,?,?
Nc1ccc(N=Nc2ccccc2)cc1,27%,?,25%,?,?,?
NCCc1ccc(S(=O)(=O)O)cc1[N+](=O)[O-],.,.,-4%[9.22 µM],.,.,.
CCN1CCN(c2nc3ccccc3s2)CC1,2.2µM*,11µM*,11µM*,2µM*,?,?
CC(=O)NNc1ccccc1,.,.,-16%,.,.,.
COC(=O)c1ccc(-n2c(C)nc3ccccc3c2=O)cc1,2%,2%,-9%,-6%,0%,-4%
Cn1c(C(=O)N2CCN(c3nc4ccccc4s3)CC2)cc2sccc21,-3%,-4%[2.3 µM],.,-2%,-9%,?
Cc1ccc(N2C(=O)NC(=O)/C(=C\c3ccc(N4CCOCC4)cc3)C2=O)cc1,9%,-18%,10%,1%,6%,?
CC(=O)C1=NOC(CNc2ncc(C(F)(F)F)cc2Cl)C1 (configuration not stated),18%,27µM*,18%,?,?,?
CCC(=NCc1ccc2c(c1)OCO2)c1c(O)n(C)c(=O)n(C)c1=O,1%,-2%,.,-11%,-17%,15µM*
C[C@H](CN(C)C)C(C#N)(c1ccccc1)c1ccccc1,.,.,-7%[9.22 µM],.,.,.
SMILES,NPC1 prom act,FLuc counter,SMN2 splice enh,Rab9 prom act,ELG1 genotox,ELG1 DNA repair
Nc1ccc(Cl)c(Cl)c1,.,.,4%,.,.,.
CN(C)CCCc1c[nH]c2ccccc12,.,.,-17%[9.22 µM],.,.,.
O=C(Nc1nccs1)C(Cl)(Cl)Cl,-6%,-1%,-7%,3%,0%,5%
Cc1ccc(N2C(=O)NC(=O)/C(=C\c3ccc([N+](=O)[O-])o3)C2=O)cc1,1%,27µM*,-1%,-3%,-2%,-11%
C/C=C(/C)C(=O)O[C@H]1C(C)=C2C([C@@H]1OC(=O)CCCCCCC)[C@@](C)(OC(C)=O)C[C@@H](OC(=O)CCC)[C@@]1(O)[C@H]2OC(=O)[C@@]1(C)O (some centres not stated),.,.,-115%,.,.,.
NC(Cc1ccccc1)c1nc2ccccc2[nH]1 (configuration not stated),18%,?,.,13%,10%,?
COc1ccc(-n2c(/C=C/c3ccc4c(c3)OCO4)nc3ccccc3c2=O)cc1,1%,-11%,-40%,-1%,-11%,23µM*
CC1=NN(c2ccc(S(=O)(=O)O)cc2C)C(=[OH+])[C@H]1N=Nc1cc(S(=O)(=O)O)ccc1C(=O)O.O.[Cr],.,.,-10%[9.22 µM],.,.,.
CCC(=NCc1cc(OC)cc(OC)c1)c1c(O)n(C)c(=O)n(C)c1=O,-6%,8%,-45%,-25%,-17%,21µM*
Oc1ccc([C@H](O)C2CCCCN2)cc1O (some centres not stated),.,.,11%[9.22 µM],.,.,.
COc1ccc(-c2cc(=NCCC(=O)O)c3cc(C)ccc3o2)cc1,?,13µM*,.,?,?,?
CCC(=NCCc1c[nH]c2ccccc12)c1c(O)n(C)c(=O)n(C)c1=O,-8%,-2%,-74%,-17%,-10%,16µM*
O=C(O)CN1CCN(CC(=O)O)CC(=O)[O][Hg][O]C(=O)C1,.,.,5%[9.22 µM],.,.,.
CN[C@H](Cc1ccccc1)c1cccc(OC)c1O,.,.,-20%[9.22 µM],.,.,.
CC(=O)c1c(C)n(Cc2ccccc2)c2ccc(O)cc12,8%,1%,.,-2%,-10%,23µM*
Cc1ccc2c(c1N)C(=O)c1ccccc1C2=O,3.2µM*,4.3µM*,?,?,?,?
CCC(=Nc1ccc(OC)cc1OC)c1c(O)n(C)c(=O)n(C)c1=O,6%,-4%,-59%,-11%,-5%,?
CCOP(=O)(OCC)c1nc(-c2ccc(Cl)cc2)oc1NCc1ccccc1,-5%,-2%,-6%,0%,-6%,23µM*
CCCC(c1nnnn1Cc1cccs1)N1CCN(c2nc3ccccc3s2)CC1 (configuration not stated),2%,0%,-71%,1%,-18%,23µM*
Cc1cc(N=Nc2ccccc2C)ccc1N,.,.,14µM*,.,.,.
NC(Cc1nc2ccccc2[nH]1)c1ccc(Cl)cc1 (configuration not stated),14%,11µM*,.,?,13µM*,?
O=C(Nc1ccc(Br)cc1)c1cccc(S(=O)(=O)N2CCc3ccccc32)c1,.,3%,-63%,.,.,.
CCCOP(=O)(OCCC)c1nc(-c2ccccc2)oc1NCc1ccccc1,1%,3%,-6%,-1%,-3%,?
